Results reported in ChEMBL document CHEMBL4888484, “Replenishing the malaria drug discovery pipeline: Screening and hit evaluation of the MMV Hit Generation Library 1 (HGL1) against asexual blood stage Plasmodium falciparum ,using a nano luciferase reporter read-out” (2022).
Among all 150,000 compounds or so, about 540 (0.36%) showed an effect of 50% or more. The list comes from a sample in which strong results are over-represented; it also holds similar structures and randomly drawn compounds.

Each compound was assayed on Plasmodium falciparum (assay: Primary screen in NF54 nanoGlo assay, in single point, at 2uM, 72h; a lower Z score goes with more inhibition). Conditions: timepoint 72 hour.
Assay type: functional, Erythrocyte
In the case of `CCOC[C@@H](O)CN(Cc1c(-c2ccccc2)noc1N1CCC(C)CC1)CC1CC1`, the “% Inhibition” value was 35% and the Z score was 0.79.
With `COc1ccc(-n2nc(C(=O)N3CCN(C)CC3)c(=O)n(Cc3cccc(C(F)(F)F)c3)c2=O)cc1OC` the “% Inhibition” value was -2% and the Z score was 0.34.
For `CCN1CCN(Cc2cc3cc4c(cc3nc2-c2ccc(Cl)cc2)OCO4)CC1`, the “% Inhibition” value was -10% and the Z score was 1.95.
With `COc1cc(Cl)c(C)cc1NC(=O)c1cc(=O)n(-c2ccc(C)cc2)[nH]1` the “% Inhibition” value was 53% and the Z score was -6.9.
With `CCc1ccc(-c2cnc3ccccc3n2)cc1NC(=O)[C@@H](NS(=O)(=O)c1ccccc1)C(C)C` the “% Inhibition” value was 4% and the Z score was -0.61.
In the case of `Cc1ccc(S(=O)(=O)N2CCN(C(=O)NCc3nccn3C)CC2)cc1`, the “% Inhibition” value was -12% and the Z score was 2.31.
For `CCN(C(=O)Cn1cc(-c2ccccc2)c2ncn(CC)c(=O)c21)c1ccccc1`, the “% Inhibition” value was 78% and the Z score was -9.77.
In the case of `Clc1ccccc1OCCn1nc(C2CC2)nc1C1CC1`, the “% Inhibition” value was 2% and the Z score was -0.37.
In the case of `Cn1c(N)c(S(=O)(=O)N2CCN(c3ccccc3Cl)CC2)c(=O)n(C)c1=O`, the “% Inhibition” value was 59% and the Z score was -11.06.
`CC1(C)C(NCC(O)COc2ccc(F)c(F)c2)[C@@H]2CCC[C@@H]21` (some centres undefined) was tested, and the “% Inhibition” value was 61% and the Z score was -6.95.
In the case of `COc1ccc(C(=O)N2c3ncnn3C(c3ccccc3)CC2c2ccc(C)cc2)cc1OC` (centres undefined), the “% Inhibition” value was 76% and the Z score was -10.75.
With `NS(=O)(=O)c1cnc(N[C@H]2CCc3ccc(F)cc32)s1` the “% Inhibition” value was -3% and the Z score was 0.33.
`Cc1cc(C(=O)N[C@@H](C)c2nc(-c3cccnc3)cs2)cc(O)n1` was tested, and the “% Inhibition” value was 51% and the Z score was -3.53.
With `CCNc1nc(C)cc(Nc2ccc(NS(=O)(=O)c3c(C)noc3C)cc2)n1` the “% Inhibition” value was 86% and the Z score was -8.65.
For `Cc1ccc(C2=C[C@@H](c3ccc(C)cc3)n3nc(NC(=O)c4cccc(Cl)c4)nc3N2)cc1`, the “% Inhibition” value was 16% and the Z score was -2.03.
In the case of `COC(C)(C)CCC[C@H](C)CCNCC(C)(C)N1CCOCC1`, the “% Inhibition” value was 1% and the Z score was -0.18.
`COc1ccccc1C(=O)NC1=NN2C(=NC(c3ccc(Cl)cc3)=C[C@H]2c2ccc(Cl)cc2)N1` was tested, and the “% Inhibition” value was 97% and the Z score was -10.07.
For `C[C@H](Nc1ccc(C#N)cn1)c1cccc(-n2cccn2)c1`, the “% Inhibition” value was 0% and the Z score was 0.03.
`CCc1onc(C)c1NCc1cnc(C(C)(C)C)s1` was tested, and the “% Inhibition” value was 34% and the Z score was 0.74.
In the case of `C[C@@]1(C(=O)NC2CCCCCCC2)Cn2c(ccc2-c2ccccc2)C(=O)N1Cc1ccco1`, the “% Inhibition” value was 7% and the Z score was -0.83.
With `O=C(Cc1ccc(N(Cc2cccc(F)c2)C(=O)c2cccc(F)c2)cc1)NCCN1CCCCC1` the “% Inhibition” value was 57% and the Z score was -2.67.
In the case of `Cc1ccccc1OC[C@@H](O)CN(C(C)C)C(C)C`, the “% Inhibition” value was -2% and the Z score was 0.31.
With `CNC(=O)c1cc(S(=O)(=O)N2CC=CC2)cn1C` the “% Inhibition” value was -4% and the Z score was 0.78.
In the case of `COc1ccc(CNC(=O)CCc2c(C)nn(-c3ccc4nnc(C)n4n3)c2C)c(OC)c1`, the “% Inhibition” value was 5% and the Z score was -0.63.
For `CC(C)[C@H](NC(=O)Nc1cc(Cl)ccc1Cl)c1ncc[nH]1`, the “% Inhibition” value was -5% and the Z score was 0.62.
For `COc1cccc(-c2nc(C)c(C(=O)NC[C@@H]3CCCN4CCCCC34)s2)c1` (some centres undefined), the “% Inhibition” value was -1% and the Z score was 0.17.
In the case of `C/C=C(\C)C(=O)N1CCC(N2CCC(C(=O)N3CCCC3)CC2)CC1`, the “% Inhibition” value was -12% and the Z score was 1.74.
`CC(NCC(C)N1CCOCC1C)c1cnn(C(C)C)c1` (centres undefined) was tested, and the “% Inhibition” value was 1% and the Z score was -0.14.
With `COc1ccc(C)c2sc(N(CCCN(C)C)C(=O)c3ccnn3C)nc12` the “% Inhibition” value was -7% and the Z score was 1.27.
`CC(C)C[C@H]1CCCN(CC(=O)N2CC(=O)Nc3ccccc32)C1` was tested, and the “% Inhibition” value was -1% and the Z score was 0.19.
`Cc1cc(C)nc(NC[C@H]2CCCO2)n1` was tested, and the “% Inhibition” value was -5% and the Z score was 0.64.
In the case of `CC(C)(C)OC(=O)N1CC(CNC2(c3ncon3)CCC2)C1`, the “% Inhibition” value was 9% and the Z score was -1.69.
`COc1ccccc1CCNC(=O)c1ccccc1N1CCC(NS(=O)(=O)c2ccc(F)cc2)CC1` was tested, and the “% Inhibition” value was 11% and the Z score was -1.5.
In the case of `CCc1cnc(C)nc1N1CCC(N2CC(n3nc(C)cc3C)C2)CC1`, the “% Inhibition” value was 6% and the Z score was -1.11.
`Cc1ccc(F)c(NS(=O)(=O)c2cc(-c3ccn[nH]3)oc2C)c1` was tested, and the “% Inhibition” value was 2% and the Z score was -0.25.
For `COc1ccc2c(c1)C(=O)N(Cc1ccccc1)C(=O)C2(C)C`, the “% Inhibition” value was -10% and the Z score was 1.06.
In the case of `COc1cccc(-c2nn(-c3nc(-c4ccccc4)cc(C(F)(F)F)n3)c(-c3cccc(OC)c3)c2Cl)c1`, the “% Inhibition” value was 38% and the Z score was -3.81.
`CCc1c(C)nn2c(c1C)c(-c1ccccc1)[n+]1c(C)c(CC)c(C)nc21` was tested, and the “% Inhibition” value was 53% and the Z score was -10.21.
With `CC1([C@@](O)(C#CC[N+]2(C)CCCCC2)c2ccccc2)CCCC1` the “% Inhibition” value was 60% and the Z score was -9.64.
`COC1CCCCC1NC(=O)Nc1cccc(-c2ncc(C)o2)c1` (centres undefined) was tested, and the “% Inhibition” value was -3% and the Z score was 0.66.
In the case of `CCc1nnc(-c2[nH]c(C)c(S(=O)(=O)Nc3cccc(Cl)c3)c2C)o1`, the “% Inhibition” value was -5% and the Z score was 0.66.
With `CCc1cc(NC(=O)Cc2ccc(OC)cc2)nn1-c1ccc(OC)cc1` the “% Inhibition” value was -2% and the Z score was 0.3.
In the case of `O=C(Cc1ccc(N(Cc2ccc(F)cc2)C(=O)c2cccc(F)c2)cc1)NCc1ccccc1`, the “% Inhibition” value was -2% and the Z score was 0.3.
`Cc1cc[n+]2c(-c3ccccc3)cc(-c3ccccc3)nc2c1` was tested, and the “% Inhibition” value was 60% and the Z score was -11.27.
In the case of `CNS(=O)(=O)CC1CCCN1CC1CCC(C)O1` (centres undefined), the “% Inhibition” value was -5% and the Z score was 0.75.
`Brc1ccc(-c2csc(Cc3nc(-c4ccc(Br)cc4)cs3)n2)cc1` was tested, and the “% Inhibition” value was -3% and the Z score was 0.3.
For `Oc1c2c(nc3ccccc13)CCCCC2`, the “% Inhibition” value was 25% and the Z score was -3.15.
In the case of `Cc1cc(N)n(-c2nc(-c3ccccc3)cc(=O)[nH]2)n1`, the “% Inhibition” value was 35% and the Z score was 0.14.
`Cc1cc(=O)[nH]c(-n2nc(C3CC3)cc2NC(=O)C(c2ccccc2)c2ccccc2)n1` was tested, and the “% Inhibition” value was 86% and the Z score was -11.5.
With `c1ccc(-c2noc(C3CCN(c4ccc5nncn5n4)CC3)n2)nc1` the “% Inhibition” value was -18% and the Z score was 2.08.
In the case of `COc1ccc(Nc2nc(N3CCCC3)nc3c2cnn3C)cc1Cl`, the “% Inhibition” value was 27% and the Z score was -3.01.
In the case of `N#Cc1nccnc1N[C@H]1CCCN(CC(F)(F)F)C1`, the “% Inhibition” value was -11% and the Z score was 1.83.
`Cc1nnc(CN2CCC[C@H](c3nc(C(C)C)cs3)C2)s1` was tested, and the “% Inhibition” value was -8% and the Z score was 1.01.
With `CCn1cc(CN2CC[C@H]3C(=O)NCCCCCCN(Cc4ccncc4)[C@@H]3C2)c(C)n1` the “% Inhibition” value was 2% and the Z score was -0.2.
With `CC1(C)CN(C(=O)c2c(O)cnc3c(F)cccc23)C1C1CCCO1` (centres undefined) the “% Inhibition” value was -4% and the Z score was 0.64.
`CN(Cc1ccccc1)C(=O)c1nc2ccccc2s1` was tested, and the “% Inhibition” value was -10% and the Z score was 1.35.
For `CC(C)c1ocnc1C(=O)NC[C@H]1[C@H](c2ccccc2)C1(F)F`, the “% Inhibition” value was -3% and the Z score was 0.47.
With `COc1ccc(Br)c(S(=O)(=O)NCC2(C)CCC2)c1` the “% Inhibition” value was 1% and the Z score was -0.23.
For `C[C@@H](C1CC1)N(C1CC1)S(=O)(=O)c1ccc(F)cc1F`, the “% Inhibition” value was 84% and the Z score was -10.78.
For `COCCNC(=O)CCc1cn(-c2ccccc2)nc1-c1ccc2c(c1)OCO2`, the “% Inhibition” value was -10% and the Z score was 1.35.
For `Clc1ccc(COc2ccc(Br)cc2CNc2ccc(-c3nc4ccccc4o3)cc2)c(Cl)c1`, the “% Inhibition” value was -39% and the Z score was 4.57.
In the case of `Cc1cnc(NC(=O)c2nc(C)oc2-c2ccccc2)[nH]1`, the “% Inhibition” value was -10% and the Z score was 1.11.
For `COc1ccccc1CN1Cc2ccccc2O[C@@H](C)C1=O`, the “% Inhibition” value was -5% and the Z score was 0.61.
For `CCN(C)C1(CNC(=O)c2cccc(-c3ncc(F)c(NC)n3)c2)CCCC1`, the “% Inhibition” value was 3% and the Z score was -0.53.
For `Cc1ccc(-c2csc(-c3nc(-c4ccccc4)cs3)n2)c(C)c1`, the “% Inhibition” value was 10% and the Z score was -1.13.
In the case of `CCn1nccc1-c1cnc2nc(C)nn2c1`, the “% Inhibition” value was -6% and the Z score was 0.88.
In the case of `O=c1c2cnc(N3CCc4ccccc4C3)nc2ccn1-c1ccc(Cl)c(Cl)c1`, the “% Inhibition” value was -8% and the Z score was 1.01.
With `Cc1nn(C(C)C)c(C)c1CN(C)C(=O)c1cc(C#N)c[nH]1` the “% Inhibition” value was 0% and the Z score was -0.07.
`CCn1cc(-c2nc(-c3ccccc3)no2)c(=O)c2cc(F)c(N3CCCCC3)cc21` was tested, and the “% Inhibition” value was -9% and the Z score was 1.55.
`CC(C)c1cnc(NCCCC[C@H]2CCCO2)nc1` was tested, and the “% Inhibition” value was 48% and the Z score was 0.41.
With `CN(Cc1cc(-c2ccccc2)n[nH]1)c1cc(C2CC(O)C2)nc(N)n1` (centres undefined) the “% Inhibition” value was 7% and the Z score was -1.1.
With `CCN1CCC(N(C)C(=O)Cc2csc(-c3cccnc3)n2)CC1` the “% Inhibition” value was 61% and the Z score was 0.93.
With `CC1CCC(C(C)C)C(OC(=O)Cn2nnc(C(N)=O)n2)C1` (centres undefined) the “% Inhibition” value was 19% and the Z score was -2.22.
`COc1ccc(CC(=O)N2CCCS(=O)(=O)C[C@H]2C2CC2)nc1` was tested, and the “% Inhibition” value was -1% and the Z score was 0.08.
With `COc1ccc(-c2cc(C(F)(F)F)nc(-n3nc(-c4cccc(C)c4)c(C)c3-c3cccc(C)c3)n2)cc1` the “% Inhibition” value was -7% and the Z score was 1.42.
For `CC(C)C(=O)NCC(=O)N1CC[C@@]2(CCCN(CCCc3ccccc3)C2)C1`, the “% Inhibition” value was -7% and the Z score was 1.41.
For `Cc1ncsc1CCN(C)CCn1cc[nH]c1=O`, the “% Inhibition” value was -15% and the Z score was 3.22.
In the case of `CCn1cncc1CNC1CCN(c2ccc3c(c2)CCC3)CC1`, the “% Inhibition” value was -14% and the Z score was 1.42.
In the case of `Cc1c(C)n(CC(O)CNC(C)c2ccccc2)c2c(Cl)cccc12` (centres undefined), the “% Inhibition” value was 59% and the Z score was -7.71.
For `COc1ccc(-c2nc(C)c(C(=O)Nc3n[nH]c(CC(C)C)n3)s2)cc1OC`, the “% Inhibition” value was 15% and the Z score was -2.32.
In the case of `Cc1onc(-c2ccccc2Cl)c1C(=O)NCC1(c2ccc(F)cc2)CCOCC1`, the “% Inhibition” value was -13% and the Z score was 2.28.
For `COc1cccc(NC(=O)Nc2ccc3c(c2)CN(CCc2ccc(OC)c(OC)c2)C(=O)[C@H](C)O3)c1`, the “% Inhibition” value was 0% and the Z score was -0.08.
